Screening results: PubChem BioAssay, several laboratories
Hits are enriched below; roughly 2.9% of the tested compounds scored in any of these assays.
MITF TRPM1 inh: inhibitors of MITF-dependent TRPM1 promoter reporter, primary screen, cell-based, SK-MEL-5, single point, luciferase | SK-MEL-5 TRPM1 promoter luciferase, 24 h | inhibition, % at 12.5 µM | 0.83% of 330,000 active;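 active means mean inhibition across replicates of 60% or more, whatever share of single replicates reaches that level; inconclusive means some that reach 60%, reason not given; inactive means mean inhibition across replicates below 60%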
KKLEB tox: cytotoxicity in KKLEB CF airway cells, primary screen, cytotoxicity control for CF NF-kB inhibitor project, cell-based, uHTS, fluorescence assay plates | activity change (cytotoxicity), % at 5 µM | KKLEB CF airway cells viability, ATPlite luminescence, overnight; stronger effect = lower value; cells stimulated with P. aeruginosa culture filtrate | 0.36% of 360,000 active;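 active means corrected activity change at or below -50% at 5 µM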
EBV LMP1 NFkB: EBV LMP1-driven NF-kappaB luciferase reporter inhibitors, primary screen, cell-based, luminescence, single point; LMP1-induced NF-kappaB luciferase reporter cells; inhibition, % at 12.5 µM; 0.69% of 350,000 active; in the data active means inhibition above about 41%; inconclusive means no clear call, values can overlap the other calls;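 further: 0% = neutral control wells and 100% = reference inhibitor control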
Peg3 promoter: Peg3 promoter-driven luciferase inhibitors, primary screen, cell-based, HeLa, luciferase luminescence; HeLa PEG-Prom luciferase reporter, overnight; inhibition, % at 20 µM; 1.7% of 360,000 active; AID 588405, 2011;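 active means inhibition of at least 50% at 20 µM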
CF NFkB block: inhibitors of PAF-induced NF-kB signaling, primary screen, cell-based, GFP fluorescence, uHTS; KKLEB NF-kB-GFP reporter, GFP fluorescence overnight; AID 588850, 2011; 0.86% of 360,000 active; inhibition, % at 5 µM;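 active means at least 50% inhibition at 5 µM, scaled per plate between neutral and stimulator controls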;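 further: PAF is a Pseudomonas aeruginosa culture filtrate used as stimulus; plate controls were PAF-stimulated DMSO wells for no effect and unstimulated DMSO wells for full effect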
Shn3 3UTR inh: reduction of Shn3 3'UTR firefly luciferase signal, primary screen, Schnurri-3 inhibitor project, cell-based, Clone20 osteoblasts, set 2. Clone20 osteoblast Shn3 3'UTR firefly luciferase, 24 h. inhibition, % at 12.5 µM. 0.52% of 360,000 active. AID 588674, 2011;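 active means mean inhibition of at least 75% with every replicate also reaching 75%; inconclusive means mean inhibition at least 75% but some replicate below; inactive means mean inhibition below 75%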;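 further: 0% = median of neutral control wells and 100% = pilot-screen positive control compound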
The depositor's hits bear a star; u = inconclusive; x = no result shown.

SMILES	MITF TRPM1 inh	KKLEB tox	EBV LMP1 NFkB	Peg3 promoter	CF NFkB block	Shn3 3UTR inh
Cc1cnc(NC(=O)c2cc3c(s2)CCCC3)s1	8	-51*	24	6	-6	27
ClC1=C(Cl)C(Cl)=C(Cl)C1=C/C=C/c1ccccc1	92*	-94*	70*	107*	91*	90*
Cc1cc[n+](-c2[nH]c(=O)sc2/C=N/N=C(\[O-])c2ccccc2)cc1	-12	2	-28	1	14	7
CCCCNC(=S)N(CCCO)Cc1cc2cc3c(cc2[nH]c1=O)OCO3	x	-2	-14	5	5	9
CC(=O)/C=C/c1ccc2ccccc2n1	18	-10	21	103*	33	-39
COc1cccc(C(=O)Oc2ccccc2/C=C\C(=O)c2cc3ccccc3o2)c1	20	-13	16	105*	-1	-62
Cc1[nH]n2c(=O)cc(-c3ccc([N+](=O)[O-])cc3)nc2c1-c1ccccc1	-4	-11	-2	58*	22	-5
Cc1cc(=O)[nH]c(N/N=C/c2ccco2)n1	7	19	-15	-8	7	-11
CCCN1CCN(CCCNC(=O)CN2C(=O)COc3ccc(C(C)(C)C)cc32)CC1	x	-11	-6	-5	-18	0
FC(F)(F)c1cccc(NC(=S)N(CCCN2CCCC2)Cc2cccn2Cc2ccc(Cl)cc2)c1	16	-17	2	106*	36	40
O=C1NC(C2CC3C=CC2C3)Nc2ccccc21 (stereo not drawn)	x	-5	1	1	12	7
Nc1ccc(N=Nc2ccccc2O)c(N)c1	x	-2	x	-316	-23	-95
CN1CCN(c2ccc(NC(=O)COc3cccc4ccccc34)cc2)CC1	2	-14	4	-42	10	18
COc1ccc(C(NC(=O)C2CCN(Cc3ccc(Oc4ccccc4)cc3)CC2)c2ccccn2)cc1 (stereo not drawn)	x	-10	x	10	23	46
CCCS(=O)(=O)NC(=O)C1(C)CCN(C(=O)c2cccs2)C1 (stereo not drawn)	x	-7	x	1	6	-9
